# Laboratory results from PubChem BioAssay.
# Assay: compounds binding Alexa647 anti-His antibody – biochemical, small-molecule microarray, 635 nm fluorescence, artefact control for SMM control protein annotation, primary screen (AID 1128);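 also: score merges feature fluorescence with signal-to-noise for each printed compound spot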
# Conditions: higher = more signal
row,Compound,composite z-score
1,CCO[C@H](c1cc(OC)cc([N+](=O)[O-])c1OC)[C@H](C)C=CCC(=O)OC,0.051
2,COC(=O)[C@H](C)NC(=O)CCC1CC(OC(=O)NCCc2ccc(F)cc2)CC2(CCCC(COC(=O)NCc3cccc(C(F)(F)F)c3)O2)O1 (stereo not given in full),0.158
3,CCOC(=O)[C@H](CC(C)C)NC(=O)CCC1CC(OC(=O)NCc2ccc3c(c2)OCO3)CC2(CCCC(COC(=O)NCc3cccc(C(F)(F)F)c3)O2)O1 (stereo not given in full),0.339
4,COC(=O)[C@H](C)NC(=O)CCC1CC(OC(=O)NCc2ccc3c(c2)OCO3)CC2(CCCC(COC(=O)NCc3cccc(C(F)(F)F)c3)O2)O1 (stereo not given in full),0.0275
5,C[C@@H](c1ccccc1)N1C(=O)[C@H]2[C@H]3[C@H](O)[C@H](O)CC(=NO[C@@H]4O[C@H](CO)[C@@H](O)[C@H](O)[C@H]4O)[C@H]3CC[C@H]2C1=O,0.746
6,CCc1cc2c(nc1CC)CCN(CCC(C)=NO[C@H](C)c1cn([C@H](CO)Cc3ccccc3)nn1)C2,1.08
7,O=C1C[C@@H](O)[C@@H](O)[C@@H]2[C@@H]3C(=O)N(Cc4ccccc4)C(=O)[C@@H]3CC[C@@H]12,0.467
8,COc1ccc(O[C@H]2C=C[C@@H](c3ccccc3)O[C@@H]2CON=CC[C@@H]2C=C[C@H](OC(C)=O)[C@@H](COC(C)=O)O2)cc1,2.11
9,Cc1ccc(S(=O)(=O)n2c3ccccc3c3nnc(C(=O)c4ccccc4)nc32)cc1,-0.252
10,CCCNC(=O)OC[C@H]1O[C@H](CCON=C(C)CCC(=O)OC[C@H]2O[C@H](c3ccccc3)C=C[C@@H]2Oc2ccc(OC)cc2)C=C[C@@H]1Oc1ccc(OC)cc1,2.6
